Measured values as given in PubChem BioAssay (NCATS).
Inconclusive results are not listed. The source made the active and inactive calls. Calls come from the whole dose curve; as a rule, active = well fitted curve in the direction sought with a large enough effect; inconclusive = small, poorly fitted or top-dose-only effect, or another doubt; inactive = no such curve, though single readings can be large; an effect the other way counts as inactive or inconclusive.

What was measured:
[1] = Quantitative highthroughput screen to assess conditional lethalithy of NOMO1 cells grown in RPMI1640 with untreated serum (RPMI+s) (AID 1963876); note: nearly all actives have a fitted effect of over 35% in size; note: potency is the fitted concentration of half-maximal effect;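 for viability: 100% = DMSO wells and 0% = empty wells without cells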
Procedure, shortened: (§1)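 Each medium arm—HPLM with 10% dialyzed FBS, or RPMI1640 with 5 mM glucose and 10% untreated or dialyzed FBS—was screened against an 11-point, 3-fold compound titration for 48 h at 37 °C, with CellTiter-Glo luminescence as endpoint.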

[2] = Quantitative highthroughput screen to assess conditional lethalithy of NOMO1 cells grown in RPMI1640 with dialyzed fetal bovine serum (RPMI+ds) (AID 1963877); note: nearly all actives have a fitted effect of over 30% in size; note: potency is the fitted concentration of half-maximal effect;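 for viability: series mostly up to about 46 µM; 100% = DMSO control wells and 0% = empty wells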
Procedure, shortened: as §1

[3] = Quantitative highthroughput screen to assess conditional lethalithy of P12 Ichikawa cells grown in Human Plasma-Like Medium with dialyzed fetal bovine serum (HPLM+ds) (AID 1963879); details: Potency: viability; note: nearly all actives have a fitted effect of over 35% in size; note: potency is the fitted concentration of half-maximal effect; for viability: series mostly up to about 46 µM
Procedure, shortened: as §1

[4] = Quantitative highthroughput screen to assess conditional lethalithy of P12 Ichikawa cells grown in RPMI1640 with untreated serum (RPMI+s) (AID 1963881); details: Potency: viability; note: nearly all actives have a fitted effect of over 35% in size; note: potency is the fitted concentration of half-maximal effect;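 for viability: series mostly up to about 46 µM; 100% = DMSO wells and 0% = empty wells without cells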
Procedure, shortened: as §1

[5] = Quantitative highthroughput screen to assess conditional lethalithy of SEM cells grown in Human Plasma-Like Medium with dialyzed fetal bovine serum (HPLM+ds) (AID 1963882); note: series mostly up to about 46 µM; nearly all actives have a fitted effect of over 35% in size
Procedure, shortened: as §1

[6] = Quantitative highthroughput screen to assess conditional lethalithy of SEM cells grown in RPMI1640 with dialyzed fetal bovine serum (RPMI+ds) (AID 1963884); note: nearly all actives have a fitted effect of over 35% in size; note: potency is the fitted concentration of half-maximal effect;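 for viability: series mostly up to about 46 µM; 100% = DMSO control wells and 0% = empty wells without cells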
Procedure, shortened: as §1

[7] = Quantitative highthroughput screen to assess conditional lethalithy of NOMO1 cells grown in Human Plasma-Like Medium with dialyzed fetal bovine serum (HPLM+ds) (AID 1963878)
Procedure, shortened: as §1

[8] = Cellular viability qHTS for adrenocortical cancer (ACC) cell line SW-13 (AID 1963989); details: SW-13 ACC cells viability, CellTiter-Glo, 48 h; activity (max response): hits give low values; note: nearly all actives have a fitted effect of over 65% in size; note: potency is the fitted concentration of half-maximal effect;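 for activity (max response): cells grown in serum-free medium with ITS supplement; % is set by controls: 0 for no effect and ±100 for the full control effect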
Procedure, shortened: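 SW-13 cells in ITS-supplemented serum-free DMEM were plated overnight, then exposed for 48 h at 37C to compound titrations (up to 46 uM final). Viability was read by CellTiter-Glo luminescence; four-parameter logistic fits gave IC50 and efficacy.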

[9] = Cellular viability qHTS for adrenocortical cancer (ACC) cell line NCI-H295R (AID 1963990); note: nearly all actives have a fitted effect of over 60% in size; note: potency is the fitted concentration of half-maximal effect
Procedure, shortened: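 Luminescent ATP read-out (CellTiter-Glo, 20 min RT) after 48 h drug exposure of NCI-H295R cells; a titration up to 46 uM final. Data normalized to doxorubicin (100% inhibition) and DMSO (0%); 4-parameter fit gives IC50, max response.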

[10] = Quantitative highthroughput screen to assess conditional lethalithy of P12 Ichikawa cells grown in RPMI1640 with dialyzed fetal bovine serum (RPMI+ds) (AID 1963880); details: Potency: P12-Ichikawa viability; note: nearly all actives have a fitted effect of over 35% in size; note: potency is the fitted concentration of half-maximal effect;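 for viability: 100% = DMSO wells and 0% = empty wells on each plate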
Procedure, shortened: as §1

[11] = Quantitative highthroughput screen to assess conditional lethalithy of SEM cells grown in RPMI1640 with unreated serum (RPMI+s) (AID 1963883); note: nearly all actives have a fitted effect of over 35% in size; note: potency is the fitted concentration of half-maximal effect;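 for viability: 100% = DMSO wells and 0% = empty wells without cells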
Procedure, shortened: as §1

[12] = Viability qHTS for spleen associated tyrosine kinase inhibitor (SYKi) drug resistant MV4-11 cells (AID 1963824); note: nearly all actives have a fitted effect of over 35% in size; note: potency is the fitted concentration of half-maximal effect
Procedure, shortened: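 CellTiter-Glo luminescence, read 10 min after reagent addition, reports viability after a 72 hr compound exposure. Cells are an MV4-11 line made resistant to SYK inhibition, seeded at 500 per well onto compound-containing plates.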

C[C@H]([C@H](O)CCC(C)(C)O)[C@H]1CC[C@@]2(O)C3=CC(=O)[C@@H]4C[C@@H](O)[C@@H](O)C[C@]4(C)[C@@H]3CC[C@]12C
inactive: Potency [1] | Potency [2] | Potency [3] | Potency [4] | Potency [5] | Potency [6]

C[C@]12CC[C@H]3[C@@H](CCC4=CC(=O)CC[C@@]43C)[C@H]1CC[C@H]2OC(=O)CCC1CCCC1
inactive: Potency [1] | Potency [7] | Potency [3] | Potency [5] | Potency [6] | activity (max response) [8] -10.5% | Potency [9]

C[C@]12CC[C@H](O)CC1=CC[C@H]1[C@H]3CCC(=O)[C@@]3(C)CC[C@@H]12
inactive: Potency [1] | Potency [2] | Potency [3] | Potency [10] | Potency [4] | Potency [5] | Potency [11]

C#C[C@]1(O)C=C[C@@H]2[C@@H]3CCC4=CC(=O)CC[C@@H]4[C@H]3CC[C@@]21CC
inactive: Potency [1] | Potency [7] | Potency [3] | Potency [5]

CO[C@H]1CCC(O[C@H]2C[C@H]([C@]3(C)CC[C@]4(C[C@H](O)[C@@H](C)[C@@H]([C@@H](C)C=C(C)C(=O)[C@H](C)C[C@H](C)C(=O)O)O4)O3)O[C@]3(O[C@@H]([C@H]4O[C@@](O)(CO)[C@H](C)C[C@H]4C)C[C@H]3C)[C@H]2C)O[C@H]1C (stereo not given in full)
active: Potency [1] 18.7 µM | Potency [3] 3.72 µM | Potency [11] 1.87 µM | Potency [6] 1.32 µM

C[C@](O)(CS(=O)(=O)c1ccc(F)cc1)C(=O)Nc1ccc(C#N)c(C(F)(F)F)c1
inactive: Potency [1] | Potency [7] | Potency [3] | Potency [10] | Potency [4] | Potency [5] | Potency [11]

c1ccc2c(c1)OCC(C1=NCCN1)O2 (stereo not given)
inactive: Potency [12]
active: Potency [9] 13 µM

O=[N+]([O-])c1ncc[nH]1
inactive: Potency [1] | Potency [3] | Potency [10] | Potency [4] | Potency [5] | Potency [11]

Cc1ccccc1-n1c(Cn2ncc3c(N)ncnc32)nc2cccc(C)c2c1=O
inactive: Potency [5] | Potency [11] | activity (max response) [8] 2.46%
active: Potency [1] 0.372 µM | Potency [3] 2.96 µM | Potency [10] 3.32 µM | Potency [4] 2.64 µM

C=C[C@@H]1CN2CCC1C[C@H]2[C@H](O)c1ccnc2ccccc12 (stereo not given in full)
inactive: Potency [1] | Potency [3]
active: Potency [2] 18.7 µM

C[C@H]1CCCC=CC2C[C@H](O)C[C@@H]2[C@H](O)C=CC(=O)O1 (stereo not given in full)
inactive: Potency [1] | Potency [7]
active: Potency [10] 0.0235 µM

CC(C)(C)[C@]1(O)C[C@@H]2OC(=O)C[C@@]23C(=O)O[C@@H]2OC(=O)[C@H](O)C213 (stereo not given in full)
inactive: Potency [1] | Potency [2] | Potency [10] | Potency [4]

C[C@@H]1O[C@@H](O[C@@H]2C=C3CC[C@@H]4[C@@H](CC[C@]5(C)[C@H](c6ccc(=O)oc6)CC[C@@]45O)[C@@]3(C)CC2)[C@H](O)[C@H](O)[C@H]1O
active: Potency [1] 0.0662 µM | Potency [2] 0.0469 µM | Potency [3] 0.0209 µM | Potency [10] 0.0235 µM | Potency [11] 0.0469 µM

COc1ccc(CC2NCCc3cc(OC)c(OC)cc32)cc1OC (stereo not given)
inactive: Potency [1] | Potency [2] | Potency [10]

NC1CC1c1ccccc1 (stereo not given)
inactive: Potency [1] | Potency [3] | Potency [10] | Potency [11]

COC1CC(=C(c2cccs2)c2cccs2)C[N+](C)(C)C1 (stereo not given)
inactive: Potency [9]
active: Potency [12] 16.8 µM

CC(N[C@H]1C[C@H]1c1ccccc1)c1ccc2c(c1)OCCO2 (stereo not given in full)
inactive: Potency [1] | Potency [7] | Potency [5] | Potency [11]

O=C1C=CC[C@@H]2[C@H]3CCCN4CCC[C@@H](CN12)[C@@H]34
inactive: Potency [7] | Potency [11] | Potency [6] | activity (max response) [8] -3.97% | Potency [9]

C[C@]12CCC(=O)C(O)=C1CC[C@@H]1[C@H]3CCC(=O)[C@@]3(C)CC[C@@H]12
inactive: Potency [2] | Potency [10]

CC=C(C)C(=O)N[C@@H](c1ccccc1)[C@@H](O)C(=O)O[C@H]1C[C@@]2(O)[C@@H](OC(=O)c3ccccc3)[C@@H]3[C@]4(OC(C)=O)CO[C@@H]4C[C@H](O)[C@@]3(C)C(=O)[C@H](OC(C)=O)C(=C1C)C2(C)C
inactive: Potency [7] | Potency [5]

Cc1ccc([N+](=O)[O-])[c]2c1[O][Hg]2
active: Potency [8] 0.231 µM

Cc1c(N)nc([C@H](CC(N)=O)NC[C@@H](N)C(N)=O)nc1C(=O)N[C@H](C(=O)N[C@@H](C)[C@H](O)[C@@H](C)C(=O)N[C@@H](C(=O)NCCc1nc(-c2nc(C(=O)NCCC[S+](C)C)cs2)cs1)[C@@H](C)O)C(O[C@H]1O[C@H](CO)[C@H](O)[C@@H](O)[C@@H]1O[C@H]1O[C@H](CO)[C@@H](O)[C@H](OC(N)=O)[C@H]1O)c1cnc[nH]1 (stereo not given in full)
active: Potency [1] 1.18 µM | Potency [11] 3.32 µM
